In the experiment the target is Peroxisome proliferator-activated receptor gamma (Homo sapiens) (UniProt P37231). The experiment in a line: PPARg transcriptional activation, reporter cells – cell-based, luminescence, assay provider, dose response (AID 504447).

Measured potencies and affinities stand elsewhere. Activity calls are given as the source filed them. No rule for the calls is given here.

The text below walks through data of PubChem BioAssay AID504447 (The Scripps Research Institute Molecular Screening Center, 2011).

Sequence of Peroxisome proliferator-activated receptor gamma (Homo sapiens) (P37231 whole entry, looked up): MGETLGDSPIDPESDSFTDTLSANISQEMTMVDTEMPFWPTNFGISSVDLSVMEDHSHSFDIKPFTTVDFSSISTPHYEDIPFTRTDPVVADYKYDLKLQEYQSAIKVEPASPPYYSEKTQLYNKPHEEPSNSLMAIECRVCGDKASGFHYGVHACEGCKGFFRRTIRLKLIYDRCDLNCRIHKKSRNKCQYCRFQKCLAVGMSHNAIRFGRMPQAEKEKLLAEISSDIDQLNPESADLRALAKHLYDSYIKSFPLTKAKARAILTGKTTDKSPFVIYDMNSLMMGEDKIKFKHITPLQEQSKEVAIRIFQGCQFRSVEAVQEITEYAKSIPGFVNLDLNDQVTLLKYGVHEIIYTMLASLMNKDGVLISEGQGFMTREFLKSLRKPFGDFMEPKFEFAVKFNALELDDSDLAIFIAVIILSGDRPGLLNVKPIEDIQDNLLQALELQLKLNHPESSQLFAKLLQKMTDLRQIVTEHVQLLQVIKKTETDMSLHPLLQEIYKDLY

`COc1ccc(CNC(=O)Cn2c(=O)n(CCC(=O)N3CCCCC3)c(=O)c3sccc32)cc1`: the molecule was called inactive.
For `CC(Oc1ccc2c(c1)oc(=O)c1ccccc12)C(=O)NC(Cc1c[nH]c2ccc(O)cc12)C(=O)O` (stereo not drawn), the molecule was classed as inactive.
The value for `Cc1ccc2cc(CN(Cc3ccccc3)Cc3nnnn3C3CCCC3)c(=O)[nH]c2c1` was “inactive”.
Turning to `CCOc1cc(C2C(C(=O)OC)=CN(Cc3ccc(Cl)cc3)C=C2C(=O)OC)ccc1O`, the molecule was classed as inactive.
In the case of `CCOc1cccc(/C(O)=C2/C(=O)C(=O)N(CCN3CCOCC3)C2c2ccncc2)c1` (stereo not drawn), the molecule was called inactive.
On to `O=C(O)CCN1C(=O)/C(=C/c2ccc(C(F)(F)F)cc2C(F)(F)F)SC1=S`, for which the outcome was inactive.
On to `Cc1cc(N2C(=O)C(O)=C(C(=O)c3cccs3)C2c2cccc(Br)c2)no1` (stereo not drawn), for which the molecule was called inactive.
For the molecule `O=C(c1nc2ccccn2c1CN1CCCC(O)C1)N1CCN(C2CCCCC2)CC1` (stereo not drawn), the result was inactive.
With `O=C(c1cccc(N2C(=O)C3C4C=CC(C4)C3C2=O)c1)N1CCN(c2ccccc2Cl)CC1` (stereo not drawn), the outcome was inactive.
Take `O=C(CSc1nnc(Cc2cc(=O)[nH]c(=O)[nH]2)n1-c1ccc(Cl)cc1)N1CCc2ccccc21`: the outcome was inactive.
As to `CCOc1cccc(/C(O)=C2/C(=O)C(=O)N(Cc3ccco3)C2c2ccncc2)c1` (stereo not drawn), the call was inactive.
`CCOc1ccc(CN2CCN(Cc3cccc4nonc34)CC2CCO)cc1` (stereo not drawn): the result was inactive.
For the molecule `CN(CCNC(=O)C1CCCN(c2ncnc3c2nc2n3CCCCC2)C1)Cc1ccccc1` (stereo not drawn), the call was inactive.
The value for `O=C(COc1coc(CN2CCc3ccccc3C2)cc1=O)Nc1ccc(F)cc1F` was “inactive”.
As to `COc1ccc(O)c(C(=O)c2cc(C#N)c(=O)n(-c3ccc(Cl)cc3)c2)c1`, the molecule was classed as inactive.
On to `Cc1cccc(NC(=O)CN2C(=O)/C(=C3\SC(=S)N(CC4CCCO4)C3=O)c3ccccc32)c1` (stereo not drawn), for which the molecule was classed as inactive.
With `COc1ccc(-c2cc(C(=O)NC(C)c3ccccn3)c3ccccc3n2)cc1OC` (stereo not drawn), the outcome was inactive.
The value for `COc1ccccc1NC(=O)C(=O)c1cn(CC(=O)N2CCOCC2)c2ccccc12` was “inactive”; that for `CCOc1cc(N2CCOCC2)c(OCC)cc1NC(=O)c1ccc2ccccc2n1` was “inactive”.
`O=C(Nc1c(C(=O)Nc2ccc3c(c2)OCCO3)cnn1-c1ccccc1Cl)c1ccco1`: the call was inactive.
With `O=C1C(=O)N(CCCn2ccnc2)C(c2ccc(Cl)cc2)/C1=C(\O)c1ccc2c(c1)OCCO2` (stereo not drawn), the outcome was inactive.
On to `CCC(=O)c1ccc(OCC(=O)OC(C)C(=O)Nc2c(C)n(C)n(-c3ccccc3)c2=O)cc1` (stereo not drawn), for which the result was inactive.
For the molecule `Cc1cc(C)c2nc(N3C(=O)C(O)=C(C(=O)c4ccco4)C3c3ccc(O)cc3)sc2c1` (stereo not drawn), the molecule was classed as inactive.
